Test [1] concerns the target Aldehyde dehydrogenase, mitochondrial (Homo sapiens) (UniProt P05091). As to the kind of experiment: qHTS for Inhibitors of the Aldehyde Dehydrogenase Family (ALDH2) Primary screen (AID 2061308).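 Note: plate controls were vehicle for no effect and reference inhibitor for full effect; nearly all actives have a fitted effect of over 55% in size.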 For orientation: Quantitative high-throughput screening tests each substance at several concentrations.
Test [2] concerns the target Retinaldehyde dehydrogenase 3 (Homo sapiens) (UniProt P47895). As to the kind of experiment: qHTS for Inhibitors of the Aldehyde Dehydrogenase Family (ALDH1A3) Primary screen (AID 2061315).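 Note: plate controls were DMSO vehicle for no effect and reference inhibitor for full effect.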

Inconclusive results are not listed. A number with no mark means an inactive call. Calls of active or inactive are those of the source. Calls come from the whole dose curve; as a rule, active = well fitted curve in the direction sought with a large enough effect; inconclusive = small, poorly fitted or top-dose-only effect, or another doubt; inactive = no such curve, though single readings can be large; an effect the other way counts as inactive or inconclusive.

`COc1cc(O)c(C(CC(=O)N2CCC(C)CC2)c2ccc(C)cc2)c(OC)c1` (stereo not given): the Potency entry in test [1] and in test [2] was “inactive” each time.
Take `CCc1ccc(NC(=O)C(=O)NNC(=O)Cc2ccc(Cl)c(Cl)c2)cc1`: the Potency entry in test [1] and in test [2] was “inactive” throughout.
Turning to `C[C@@H]1O[C@@H](O[C@H]2[C@H](OC(=O)[C@]34CCC(C)(C)C[C@H]3C3=CCC5[C@@]6(C)C[C@H](O)[C@H](O[C@@H]7O[C@H](CO)[C@@H](O)[C@H](O)[C@H]7O)[C@](CO)(C(=O)O)C6CC[C@@]5(C)[C@]3(C)C[C@H]4O)OC[C@H](O)[C@@H]2O)[C@H](O)[C@H](O)[C@H]1O[C@@H]1OC[C@@H](O)[C@H](O[C@@H]2OC[C@](O)(CO)[C@H]2O)[C@H]1O` (stereo not given in full), the activity change, negative = inhibition in test [1] is 7.32% [at 11.2 µM]; in test [2], 18.8% [at 11.2 µM].
For `O=C(Nc1ncc(Cc2ccc(C(F)(F)F)cc2)s1)c1cccc(-c2ccccc2)c1`, the Potency result in test [1] and in test [2] was “inactive” each time.
As to `CCCN(Cc1cccs1)c1ncnc2ccc(-c3ccc4c(c3)OCO4)cc12`, the Potency result in test [1] and in test [2] was “inactive” throughout.
For `C=C1C(=O)O[C@H]2C1CCC(C)=C1C(=O)C=C(C)[C@@]12O` (stereo not given in full), the Potency result in test [1] and in test [2] was “inactive” in each case.
With `C#CCOc1cc(C2=Nn3c(nnc3-c3cccc(OCC(C)=O)c3)SC2)ccc1OC`, the Potency result in test [1] and in test [2] was “inactive” each time.
Regarding `Cc1cc2c(s1)c1cnn(Cc3c(Cl)cccc3Cl)c(=O)c1n2C`, the Potency result in test [1] and in test [2] was “inactive” throughout.
Turning to `Cc1ccc(S(=O)(=O)Nc2ccccc2C(=O)Nc2ccc(-c3ccccc3)cn2)cc1`, the Potency entry in test [1] and in test [2] was “inactive” in each case.
For `NC1(C(=O)NC(CCO)c2ccc(Cl)cc2)CCN(c2ncnc3[nH]ccc23)CC1` (stereo not given), the Potency result in test [1] and in test [2] was “inactive” throughout.
With `COc1ccc(C2Nc3cccc(OC)c3C(=O)N2Cc2ccco2)cc1COc1c(C)cc(NC(C)=O)cc1C` (stereo not given), the Potency result in test [1] and in test [2] was “inactive” in each case.
With `N#Cc1ccnc(N2C(=O)CC[C@H]2C(=O)N(c2cncc(F)c2)[C@@H](C(=O)NC2CC(F)(F)C2)c2ccccc2Cl)c1`, the Potency entry in test [1] and in test [2] was “inactive” in each case.
As for `Cc1ccc(N(C)S(=O)(=O)c2ccc3c(c2)CCC(=O)N3)cc1C`, the Potency entry in test [1] and in test [2] was “inactive” each time.
`Cc1noc(C)c1-c1ccc2ncnc(NCC3CCN(C)CC3)c2c1`: the Potency result in test [1] and in test [2] was “inactive” throughout.
For the compound `CCN(CC)CCn1c(-c2ccccc2)nc2c(NCCOC)nc(C)nc21`, the Potency entry in test [1] and in test [2] was “inactive” throughout.
On to `CC(C)(C)c1cccc(-n2cnc3cc(C(=O)N4CCCCC4)ccc32)c1`, for which the Potency result in test [1] and in test [2] was “inactive” each time.
Take `C=CCNc1oc(-c2ccc(Cl)cc2)nc1C#N`: the Potency result in test [1] and in test [2] was “inactive” each time.
Regarding `O=C(COC(=O)CNC(=O)c1ccccc1Cl)Nc1ccccc1Cl`, the Potency entry in test [1] and in test [2] was “inactive” throughout.
As to `Cc1cccc(C(=O)NC2CCN(C#N)CC2)c1`, the Potency result in test [1] and in test [2] was “inactive” throughout.
On to `Cc1ccc(NS(=O)(=O)c2ccc3c(c2)CC(=O)N3C)cc1C`, for which the Potency result in test [1] and in test [2] was “inactive” each time.
Regarding `COc1ccc(C(=O)Nc2ccc(-c3nc4ccccc4[nH]3)cc2)cc1F`, the Potency result in test [1] and in test [2] was “inactive” in each case.
Regarding `O=C(O)C[C@H]1CCC(=O)[C@@H]1C/C=C\CCO`, the Potency entry in test [1] and in test [2] was “inactive” in each case.
Take `O=C1CCCC2=C1C(c1ccc(F)cc1)N=C(Nc1nc3ccccc3o1)N2` (stereo not given): the Potency entry in test [1] and in test [2] was “inactive” throughout.
Turning to `NC(=O)C1CCN(c2nc(-c3cccc(F)c3)cs2)CC1`, the Potency entry in test [1] and in test [2] was “inactive” in each case.
In the case of `CC(C)COc1ccc(-c2ccc(=O)n(CC(=O)NCCc3ccccc3)n2)cc1`, the Potency result in test [1] and in test [2] was “inactive” throughout.
On to `Cc1ccc(OCCn2c(CCNC(=O)N3CCCCC3)nc3ccccc32)cc1`, for which the Potency entry in test [1] and in test [2] was “inactive” throughout.
Take `O=[N+]([O-])c1ccc(CSc2nc3ncc(Br)cc3[nH]2)cc1`: the Potency result in test [1] and in test [2] was “inactive” each time.
Consider `Cc1cc2c(s1)c1cnn(Cc3cccc(Cl)c3)c(=O)c1n2C`, for which the Potency entry in test [1] and in test [2] was “inactive” in each case.
Regarding `O=C(Nc1ccc(S(=O)(=O)Nc2nccs2)cc1)c1ccncc1`, the Potency result in test [1] and in test [2] was “inactive” throughout.
Consider `C[C@@H]1CC[C@]2(C(=O)O)CC[C@]3(C)C(=CCC4[C@@]5(C)C[C@@H](O)[C@H](O)[C@@](C)(CO)C5CC[C@]43C)C2[C@H]1C` (stereo not given in full), for which the Potency entry in test [1] and in test [2] was “inactive” throughout.
On to `O=C(O)c1ccc(O)c2ncc(N3CCCC3)cc12`, for which the Potency result in test [1] and in test [2] was “inactive” in each case.
Consider `COc1ccc(NS(=O)(=O)c2ccc(C)cc2)cc1C(=O)Nc1nc(-c2ccccc2)cs1`, for which the Potency result in test [1] and in test [2] was “inactive” in each case.
For `NC(=O)c1cccc(C[C@H](C(=O)O)N2C(=O)c3ccc(C(=O)O)cc3C2=O)c1`, the Potency result in test [1] and in test [2] was “inactive” each time.
As to `Nc1ccccc1OCCn1c(CCNC(=O)C2CCCCC2)nc2ccccc21`, the Potency result in test [1] and in test [2] was “inactive” throughout.
Consider `Cc1cc(NC(=O)Nc2nnc(-c3ccncc3)s2)ccc1F`, for which the Potency entry in test [1] and in test [2] was “inactive” throughout.
Take `Cc1cccc(CNc2ncnc3ccc(-c4ccc5c(c4)OCCO5)cc23)c1`: the Potency entry in test [1] and in test [2] was “inactive” throughout.
Consider `Cc1cc(NS(=O)(=O)c2ccc(NC(=O)CCc3ccc(Cl)c(Cl)c3)cc2)no1`, for which the Potency result in test [1] and in test [2] was “inactive” in each case.
`COc1ccccc1OCCN1CC(COc2cccc3[nH]c4ccccc4c23)OCC1=O` (stereo not given): the Potency result in test [1] and in test [2] was “inactive” in each case.
On to `COc1ccc(C2Nc3ccccc3C(=O)N2Cc2cccs2)cc1COc1c(C)cccc1C` (stereo not given), for which the Potency entry in test [1] and in test [2] was “inactive” in each case.
`Cc1nc(NCCO)c2nc(-c3ccccc3)n(CCCN(C)C)c2n1`: the Potency result in test [1] and in test [2] was “inactive” each time.

(Values after PubChem BioAssay (NCATS).)
